According to the supplement of paper PMC9694430:

Experiments:
Assay in all cases: thermal shift delta Tm vs DMSO control; higher = stronger stabilization (binding)
Details in all cases: 12.5 µM; protein concentration 2 µM
[1] = system: LOC_OS01G01410-cb001
In short: (§1)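 Purified, E. coli-expressed rice kinase domain constructs were tested by differential scanning fluorimetry in 96-well plates: 19.5 μl of 2 μM kinase in 100 mM potassium phosphate pH 7.5, 150 mM NaCl, 10% glycerol, 5 × SYPRO Orange, plus compound in DMSO. Fluorescence was read from 25°C to 95°C at 0.05°C/s. Melting temperatures came from Boltzmann fits, and the shift is the triplicate mean relative to protein with DMSO alone.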

[2] = system: LOC_OS01G02750-cb003
In short: as §1

[3] = system: LOC_OS01G10900-cb004
In short: as §1

[4] = system: LOC_OS01G13800-cb001
In short: as §1

[5] = system: LOC_OS01G14860-cb001
In short: as §1

[6] = system: LOC_OS01G21960-cb002
In short: as §1

[7] = system: LOC_OS01G39600-cb002
In short: as §1

[8] = system: LOC_OS01G48390-cb002
In short: as §1

[9] = system: LOC_OS01G51400-cb002
In short: as §1

[10] = system: T1, LOC_OS01G52050-cb004
T1 sequence (whole entry): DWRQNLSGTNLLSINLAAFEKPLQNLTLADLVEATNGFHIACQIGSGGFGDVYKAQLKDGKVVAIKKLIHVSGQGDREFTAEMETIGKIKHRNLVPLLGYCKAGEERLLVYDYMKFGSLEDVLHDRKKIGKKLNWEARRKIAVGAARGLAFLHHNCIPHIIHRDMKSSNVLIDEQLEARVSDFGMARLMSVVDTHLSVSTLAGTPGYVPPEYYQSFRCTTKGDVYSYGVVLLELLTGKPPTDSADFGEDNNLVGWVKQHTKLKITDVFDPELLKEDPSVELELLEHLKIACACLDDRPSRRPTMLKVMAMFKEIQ
In short: as §1

[11] = system: LOC_OS01G57100-cb003
In short: as §1

[12] = system: LOC_OS01G60330-cb001
In short: as §1

[13] = system: LOC_OS01G60700-cb002
In short: as §1

[14] = system: LOC_OS01G63280-cb003
In short: as §1

[15] = system: LOC_OS01G67340-cb003
In short: as §1

[16] = system: LOC_OS01G70970-cb002
In short: as §1

[17] = system: LOC_OS02G07810-cb001
In short: as §1

[18] = system: LOC_OS02G08530-cb003
In short: as §1

[19] = system: LOC_OS02G14120-cb001
In short: as §1

[20] = system: LOC_OS02G17970-cb001
In short: as §1

SMILES | thermal shift delta Tm [1] [°C] | thermal shift delta Tm [2] [°C] | thermal shift delta Tm [3] [°C] | thermal shift delta Tm [4] [°C] | thermal shift delta Tm [5] [°C] | thermal shift delta Tm [6] [°C] | thermal shift delta Tm [7] [°C] | thermal shift delta Tm [8] [°C] | thermal shift delta Tm [9] [°C] | thermal shift delta Tm [10] [°C] | thermal shift delta Tm [11] [°C] | thermal shift delta Tm [12] [°C] | thermal shift delta Tm [13] [°C] | thermal shift delta Tm [14] [°C] | thermal shift delta Tm [15] [°C] | thermal shift delta Tm [16] [°C] | thermal shift delta Tm [17] [°C] | thermal shift delta Tm [18] [°C] | thermal shift delta Tm [19] [°C] | thermal shift delta Tm [20] [°C]
C#Cc1cccc(Nc2ncnc3cc4c(cc23)OCCOCCOCCO4)c1 [Icotinib] | -0.52 | 0.8 | 0.96 | 0.01 | 0.16 | 0.74 | 2.84 | 2.19 | 0.45 | 0.36 | 2.43 | 0.51 | 1.16 | 0.89 | 0.11 | 0.61 | 0.45 | 1.31 | 2.16 | 1.61
Clc1ccc(C2(c3ccc(-c4cn[nH]c4)cc3)CCNCC2)cc1 | 0.09 | 0.73 | 0.17 | 0.44 | 0.54 | 0.46 | -0.39 | 0.45 | 0 | 0.38 | 1.65 | 0.98 | 0.54 | 0.22 | -0.1 | 0.01 | 1.21 | 0.59 | 0.25 | 1.03
CS(=O)(=O)CCNCc1ccc(-c2ccc3ncnc(Nc4ccc(OCc5cccc(F)c5)c(Cl)c4)c3c2)o1 | 1.42 | 0.57 | -0.68 | 0.49 | 0.2 | 0.5 | 0.33 | 0.41 | 0.31 | 0.63 | 0.92 | 1.06 | 1.49 | 0.35 | -0.49 | 0.26 | 1.15 | 0.58 | -0.53 | 0.69
C[C@@H]1COCCN1c1cc(C2([S@](C)(=N)=O)CC2)nc(-c2cc[nH]c3nccc2-3)n1 | 0.28 | 0.13 | -0.04 | 0.31 | -0.19 | -0.02 | -0.99 | -0.04 | -0.01 | -0.09 | 0.97 | 0.61 | 0.22 | -0.13 | 0.47 | 0.14 | 0.56 | 0.49 | 0.92 | 0.47
CNC(=O)c1cc(Oc2ccc3nc(N[C@@H]4CCCC[C@H]4O)sc3c2)ccn1 | 0.03 | 2.05 | 1.18 | 0.41 | -0.2 | 0.67 | -0.55 | 0.91 | 0.42 | 0.41 | 1.55 | 0.59 | 1.46 | 0.76 | 1.16 | 0.25 | 0.97 | 0.76 | -0.02 | 0.53
COc1cc2c(N3CCN(C(=O)Nc4ccc(OC(C)C)cc4)CC3)ncnc2cc1OCCCN1CCCCC1 [Tandutinib (MLN518)] | 0.23 | 1.12 | 0.43 | 0.92 | 0.05 | 0.83 | 0.57 | -0.07 | 0.02 | 0.86 | 0.97 | 0.04 | 0.63 | 0.12 | 0.5 | -0.15 | 0.79 | 0.33 | 0.24 | -0.44
Oc1ccc(-c2nc(-c3ccc(F)cc3)c(-c3ccncc3)[nH]2)cc1 | 1.39 | 0.58 | 0.58 | 0.18 | 2.36 | 0.98 | -0.06 | 0.38 | 0.01 | 0.5 | 1.5 | 0.98 | 2.02 | 0.47 | -0.26 | 0.63 | 1.96 | 1.58 | 0.99 | 1.05
Nc1ccc(-c2ccc3ncc4ccc(=O)n(-c5cccc(C(F)(F)F)c5)c4c3c2)cn1 [Torin 2] | 1.14 | 1.23 | -0.05 | -0.87 | 2.07 | 1.41 | 0.74 | 0.94 | 0.41 | 0.7 | 0.64 | 1.09 | 1.01 | 0.11 | 0.33 | 0.87 | 0.19 | 1.53 | 1.62 | 1.12
Cc1ccc(C(=O)Nc2ccc(Oc3cc4cnn(C)c4cc3-c3cn[nH]c3)c(F)c2)c(=O)n1-c1ccc(F)cc1 | 0.22 | 3.21 | 0.37 | 1.46 | 3.24 | 0.63 | 0.72 | 1.1 | 0.84 | 2.17 | 2.31 | 1.94 | 1.29 | 5.18 | 1.33 | 0.33 | 1.19 | 1.25 | 5.05 | 1.48
C[C@@H]1CN(CC(=O)Nc2ccc3c(c2)Cc2cccc(-c4cc(=O)cc(N5CCOCC5)o4)c2S3)C[C@H](C)O1 | 0.15 | 1.53 | 0.85 | 0.28 | 1.89 | 0.63 | -0.34 | 0.3 | 0.05 | 0.42 | 1.01 | 0.66 | 0.34 | 0.3 | 0 | -0.1 | 0.97 | 0.73 | 0.18 | 0.49
COc1cc2ncnc(Nc3ccc(Oc4ccccc4)cc3C)c2cc1OC | 0.68 | 0.9 | 0.3 | -0.47 | 0.22 | 0.26 | 0.05 | 0.79 | 0.08 | 2.07 | 1.05 | 0.33 | 0.09 | 0.54 | 0.17 | 0.47 | -1.03 | 0.5 | 3.14 | 0.03
Cn1nccc1Nc1nccc(-c2ccn([C@H](CO)c3ccc(Cl)c(F)c3)c(=O)c2)n1 | 0.99 | 1.21 | 0.24 | -0.2 | 5 | 0.94 | 0.18 | 0.6 | 0.59 | 0.85 | 1.99 | -0.22 | 0.52 | 0 | 0.09 | 0.22 | -0.02 | 0.98 | 0.71 | -0.12
